Bioassay records as filed in PubChem BioAssay.
NPR1 activator – GC-A (human) enzyme activation. HEK293 GC-A cells, cGMP TR-FRET, EC30 ANP; 0% at EC30 ANP, 100% saturating ANP. activation, % at 10 µM. 370,000 compounds, 0.14% hits. AID 1671463; in the data active means activation above about 40%
Target sequence (P16066 whole entry, looked up): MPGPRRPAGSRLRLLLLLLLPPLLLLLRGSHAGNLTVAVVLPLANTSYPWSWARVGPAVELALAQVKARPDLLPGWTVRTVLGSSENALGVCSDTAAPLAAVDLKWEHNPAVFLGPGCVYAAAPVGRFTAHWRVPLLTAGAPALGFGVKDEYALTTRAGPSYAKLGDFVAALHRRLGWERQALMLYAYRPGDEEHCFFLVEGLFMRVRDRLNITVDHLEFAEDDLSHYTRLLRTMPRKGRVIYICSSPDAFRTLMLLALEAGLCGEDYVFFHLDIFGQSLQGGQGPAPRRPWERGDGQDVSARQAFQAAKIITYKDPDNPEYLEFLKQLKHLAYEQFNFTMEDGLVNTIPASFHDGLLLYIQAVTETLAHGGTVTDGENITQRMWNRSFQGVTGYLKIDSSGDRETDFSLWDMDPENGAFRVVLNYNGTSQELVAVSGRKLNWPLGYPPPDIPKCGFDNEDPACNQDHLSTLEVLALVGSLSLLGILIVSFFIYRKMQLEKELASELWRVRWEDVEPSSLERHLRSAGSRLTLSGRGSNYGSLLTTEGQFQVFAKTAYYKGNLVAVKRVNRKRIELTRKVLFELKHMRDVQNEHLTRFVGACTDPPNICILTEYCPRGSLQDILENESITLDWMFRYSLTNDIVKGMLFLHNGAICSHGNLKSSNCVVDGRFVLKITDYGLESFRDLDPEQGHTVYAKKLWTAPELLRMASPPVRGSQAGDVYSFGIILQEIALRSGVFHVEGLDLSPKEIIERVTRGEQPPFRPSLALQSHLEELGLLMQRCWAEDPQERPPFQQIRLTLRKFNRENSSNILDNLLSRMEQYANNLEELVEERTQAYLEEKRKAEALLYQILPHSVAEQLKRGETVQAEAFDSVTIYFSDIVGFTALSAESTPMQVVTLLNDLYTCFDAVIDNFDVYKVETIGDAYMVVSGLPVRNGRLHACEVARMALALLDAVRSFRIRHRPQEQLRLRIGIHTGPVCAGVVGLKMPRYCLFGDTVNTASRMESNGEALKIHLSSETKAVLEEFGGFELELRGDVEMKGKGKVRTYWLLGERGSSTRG
GC-B act – GC-B (human) receptor activation. 370,000 compounds, 0.11% hits. AID 1920062. HEK293-GC-B cells, CNP EC30, cGMP TR-FRET; 0% at EC30 CNP, 100% saturating CNP. activation, % at 10 µM. P20594;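 active means activation at 10 µM reaching about 35% in either raw or pattern-adjusted values, limit read from the data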
PLC-gamma1 inh – inhibitors of human phospholipase C gamma1. P19174. 370,000 compounds, 0.84% hits. AID 720700. inhibition, % at 12.2 µM. purified PLC-gamma1, fluorogenic substrate, fluorescence
PfM18AAP inh – PfM18AAP enzyme inhibition | recombinant PfM18AAP, H-Glu-NHMec fluorogenic cleavage | inhibition, % at 7.35 µM | 290,000 compounds, 1.2% hits;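 active means inhibition above the campaign mean inhibition over all tested compounds plus 3 SD, cut at about 28% in these data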;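 further: 0% = plate median of test compound wells and 100% = 2 mM ZnCl2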
Rce1 inh – yeast Ras-converting enzyme inhibition; Q03530; yeast membranes, quenched prenylated peptide cleavage fluorescence; calls only; 290,000 compounds, 0.27% hits; AID 2563;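 active means fall in fluorescence gain of 50% or more versus controls, with final raw signal at or below 3038400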;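 further: plate controls were neutral control wells for no effect and wells lacking membranes for full effect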
PLC-beta3 inh – PLC-beta3 (human) inhibition, primary screen; Q01970; 370,000 compounds, 0.18% hits; inhibition, % at 12.2 µM; AID 720704; Purified PLC-beta3, fluorogenic substrate, fluorescence; in the data active means inhibition above about 11%;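 further: 0% = median of compound wells on plate and 100% = full blocker control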
PLCgamma1 ctr – counter-screen for PLC-beta3 inhibitors: inhibitors of human PLC-gamma1; shares compounds with PLC-gamma1 inh; purified PLC-gamma1, fluorogenic substrate, fluorescence; inhibition, % at 12.3 µM; 3,300 compounds, 3.1% hits; AID 743258
PLCbeta3 conf – human PLC-beta3 inhibition, confirmation; shares compounds with PLC-gamma1 inh; purified PLC-beta3, fluorogenic substrate fluorescence; inhibition, % at 12.3 µM; 3,300 compounds, 1% hits; in the data active means inhibition above about 11%
* = called active by the depositor; i = inactive; x = no result given. This is a sample that favours compounds with a hit; in the whole collection about 2.2% have one here. Unless noted, no stated cut-off is given here; in the data, active means inhibition above about 9.5%; inactive means the rest.

SMILES	NPR1 activator	GC-B act	PLC-gamma1 inh	PfM18AAP inh	Rce1 inh	PLC-beta3 inh	PLCgamma1 ctr	PLCbeta3 conf
CC1CN(C(=O)c2cccc(S(=O)(=O)N3CCN(c4ccc(F)cc4)CC3)c2)CC(C)O1 (stereo not drawn)	2	4	5	1	i	-8	x	x
COC(=O)[C@H]1C[C@]2(C(C=C(C)C)S(=O)(=O)c3ccccc3)c3ccccc3N[C@H]2N1 (stereo partly drawn)	0	-9	-1	x	x	0	x	x
Cc1ccccc1N(C)C(=O)CN1CCN(c2nc(-c3ccccc3)cs2)CC1	-2	-7	-1	x	x	-1	x	x
CCCCCCOc1ccc(C(=O)O)cc1C#N	-4	0	9.8*	-5	i	-5	-4	-4
CCCCn1c(NC(=O)c2ccco2)c(S(=O)(=O)c2ccc(C)cc2)c2nc3ccccc3nc21	1	1	-369	-6	i	-492	x	x
COc1ccc(-c2nn(-c3ccccc3)cc2/C=N/NC(=O)c2ccc3c(c2)OCO3)cc1	x	x	x	6	i	x	x	x
CC(=O)Nc1ccc(NC(=O)COC(=O)c2ccc(C)s2)cc1	0	0	11*	0	i	-2	-4	2
COc1cc(OC)c2c(O)c3c(=O)cc(C)oc3c(-c3c(OC)cc4cc5c(c(O)c4c3O)C(=O)CC(C)(O)O5)c2c1 (stereo not drawn)	-14	-8	1	x	x	-7	x	x
CCNC(=O)C1(C)CCN(C(=O)c2ccc(OC)c(OC)c2)C1 (stereo not drawn)	4	1	9.7*	x	x	7	-8	-1
CC(C)C[C@H](NC(=O)CCCn1nnc2ccccc2c1=O)C(=O)O	4	-1	0	-4	i	-6	x	x
CCCN1CCS(=O)(=O)N(Cc2cn(Cc3ccc(C)cc3)nn2)C(C(=O)OC)C1 (stereo not drawn)	-2	0	0	x	x	1	x	x
CN1CC[C@]2(CCN3CCc4c(oc5ccccc45)[C@@H]3C2)N(C)C1=O	-2	4	-34	x	x	25*	-15	-14
Cc1cc(C(=O)N/N=C/c2cccnc2)n[nH]1	-3	4	10*	-6	i	-2	-3	0
CCCCCCSc1ccc(-c2nc3ccc(C)cn3c2NCCCC)cc1OC	3	3	i	x	x	i	x	x
CCOc1ccc(S(=O)(=O)N(C)c2ccc(OCC(=O)N3CCOCC3)cc2)cc1	1	5	9.8*	-12	i	3	-5	-1
Cc1ccc(S(=O)(=O)c2c(C)cc(C)nc2Cl)c(C)c1	1	0	11*	3	i	-1	-3	-3
COc1ccccc1-c1cnnc(N/N=C/c2ccc(-c3cccc(Br)c3)o2)n1	-3	9	12*	0	i	1	8	5
Cc1ccc(F)cc1NC(=S)NCCc1ccccc1	2	2	11*	19	i	3	-2	-1
Cc1ccc(NC(=O)Cn2nnc(-c3ccccc3F)n2)cc1C	1	1	1	x	x	-6	x	x
O=[N+]([O-])c1cc(Br)c2c(c1)CCN2	1	-5	3	x	x	13*	-6	-1
COc1ccccc1NC(=O)Cn1nnc2sc3c(c2c1=O)CC(C)(C)OC3	-3	0	2	-7	i	-4	x	x
COc1ccc(S[C@]2(C(=O)N3CCN(C(C)=O)CC3)CC(=O)N(C(=O)C3CC3)[C@@H]2c2ccc(OC)cc2)cc1	1	-6	-1	x	x	-1	x	x
Cc1oc(C)c(C(N)=O)c1C(N)=O	0	8	7	-1	i	11*	-6	-3
Cc1cccc(Nc2ncnc(N)c2[N+](=O)[O-])n1	2	-1	5	3	i	-2	x	x
Cc1ccc(C)c(OCC(O)CN2CCC(C)CC2)c1C (stereo not drawn)	4	2	11*	2	x	2	-4	-5
SMILES	NPR1 activator	GC-B act	PLC-gamma1 inh	PfM18AAP inh	Rce1 inh	PLC-beta3 inh	PLCgamma1 ctr	PLCbeta3 conf
COc1ccc(S[C@]2(C(=O)N3CCN(c4ncccn4)CC3)CC(=O)N(c3ccc(Cl)cc3)[C@@H]2c2ccc(OC)cc2)cc1	-3	-1	0	x	x	-4	x	x
CC(C)(C)c1ccc(S(=O)(=O)NCC(=O)N2CCN(c3ncccn3)CC2)cc1	3	1	-1	x	x	1	x	x
COCC(C)n1c(SCc2nc(N)nc(Nc3ccccc3C)n2)nc2ccccc2c1=O (stereo not drawn)	-11	-12	11*	-1	i	-2	-7	-2
CCOC(=O)N1CCC(Nc2nc3ccccc3n3cnnc23)CC1	-3	1	7	3	i	11*	-5	-4
C=CC[C@@H](CC(=O)N(CCO)Cc1ccccc1)C(=O)N[C@H](COC(=O)[C@@H](CC=C)CC(=O)OC(C)(C)C)Cc1c[nH]c2ccccc12	-13	-13	9.6*	x	x	9	1	-9
CCOc1cccc(CN2CCCC(CCC(=O)NCc3ccccc3F)C2)c1O (stereo not drawn)	3	3	11*	2	i	11*	-6	0
Cc1onc(-c2ccc(Cl)cc2)c1-c1ccn(S(=O)(=O)c2ccccc2)n1	-8	-7	10*	x	x	0	-3	-1
COc1cc(CN2CCC(C)CC2)ccc1OCc1ccccc1	1	-2	15*	-13	i	-2	5	4
CC(C)(Oc1ccc(Cl)cc1)C(=O)OCC(=O)Nc1ncc(Cl)cc1Cl	-9	-9	8	-8	i	12*	-1	1
CCN(CC)S(=O)(=O)c1cccc(-c2nnc(SCC(N)=O)n2CCc2ccccc2)c1	-1	-3	12*	2	i	7	7	4
COc1ccc(-c2nnc(SC(C)C(=O)Nc3nccs3)n2-c2ccccc2)cc1OC (stereo not drawn)	-6	-1	0	-4	i	1	x	x
CCN(c1cccc(C)c1)S(=O)(=O)c1ccc2c(c1)CCN2C(C)=O	0	1	3	0	i	0	x	x
Cc1cc(OCCCC(=O)NCCc2ccccn2)ccc1Cl	1	-4	9.5*	0	i	-6	-2	-2
O=C(CN1CCN(Cc2ccc(Cl)cc2)C1=O)NCCCN1CCN(c2ccc(F)cc2)CC1	-12	-7	0	1	i	3	x	x
CC1CCCCC1N=CC1=C(O)CC(C)(C)CC1=O (stereo not drawn)	3	1	11*	1	i	10	-4	-2
